# High-throughput results (PubChem BioAssay)
# The list is not random: actives were taken first. Their share in the collection is about 4.7%.
# TRHR agonist-1: TRH receptor (human) agonism. activation, % at 2 µM. P34981. TRHR cells, calcium flux fluo-8, FDSS agonist mode. actives 0.18% (n = 360,000); in the data active = activation above about 30%
# Target sequence (P34981 whole entry, looked up): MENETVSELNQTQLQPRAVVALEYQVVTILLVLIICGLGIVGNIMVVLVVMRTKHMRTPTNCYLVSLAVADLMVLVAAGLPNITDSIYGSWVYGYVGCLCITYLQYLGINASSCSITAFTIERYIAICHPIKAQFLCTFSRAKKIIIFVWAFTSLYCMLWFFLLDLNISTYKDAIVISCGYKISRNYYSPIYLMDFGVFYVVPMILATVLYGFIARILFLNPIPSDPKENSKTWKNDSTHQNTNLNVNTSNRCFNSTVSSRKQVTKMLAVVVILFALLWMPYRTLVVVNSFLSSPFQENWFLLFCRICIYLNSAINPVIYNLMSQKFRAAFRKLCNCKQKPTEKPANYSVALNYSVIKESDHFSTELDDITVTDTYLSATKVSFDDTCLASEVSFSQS
#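 Read-out: compound-evoked intracellular calcium rise in TRHR cells, fluo-8 dye, kinetic FDSS fluorescence at 1 s/cycle following a 10-cycle baseline. Cells cultured overnight before dye loading (30 min–1.5 h, RT).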
# D1 antag: antagonists of human D1 dopamine receptor; actives 3.2% (n = 360,000); HEK293 TREx D1 cells, calcium flux, dopamine EC80; hits give low values; AID 504652; activity change, negative = inhibition, % at 10 µM; in the data active = activity change below about -30%
#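 HEK293 T-REx cells expressing inducible, force-coupled D1 receptor; no-wash Ca dye, 30–90 min RT. Cmpd → 180 s read at 1 Hz → EC80 DA → 180 s read.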
# D1 agonist: human D1 receptor agonism; activation, % at 2 µM; HEK293 T-REx D1 cells, calcium flux, agonist mode; AID 504660; P21728; actives 1% (n = 360,000); in the data active = activation above about 30%
#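 Inducible HEK293 T-REx D1 cells, force-coupled to calcium signalling, were plated at 4000 cells/well with tetracycline and held overnight at 30 C. After no-wash calcium dye loading, compound-evoked calcium rise over 180 s flagged agonists.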
# TRHR enhancer-1: allosteric enhancers of human TRH receptor. enhancement, % at 2 µM. actives 0.66% (n = 360,000). TRHR cells, fluo-8 calcium fluorescence, EC20 TRH enhancement; in the data active = enhancement above about 30%
#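 TRHR-expressing cells loaded with fluo-8 calcium dye were read kinetically (ex 480/em 530) during compound addition, then stimulated with an EC20 of TRH (10 nM final). Enhancement of the Gq-mediated intracellular calcium response was scored.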
# D1 PAM: human D1 dopamine receptor positive modulation; P21728; HEK293 TREx D1 cells, calcium flux, dopamine EC20 potentiation; potentiation, % at 10 µM; actives 0.036% (n = 360,000); in the data active = potentiation above about 30%
# TRHR enhancer-2: confirmation of human TRH receptor allosteric enhancers. 970 tested, under 10 active. activity change, negative = inhibition, % at 46.1 µM. TRH receptor cell assay, enhancer confirmation qHTS. shares compounds with TRHR enhancer-1. AID 493076;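 also: compound effect scored on response to added TRH at EC20 of 10 nM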
# TRHR agonist-2: confirmation of human TRH receptor agonists; shares compounds with TRHR enhancer-1; AID 493078; actives 8% (n = 970); TRHR-expressing cells, agonist activation read-out; Potency, µM (top dose mostly 46.1 µM), most hits filed as activators; also: nearly all actives have a fitted effect of over 75% in size
# Numbers stand for hits; - = inactive; ? = inconclusive; . = no result given. Unless noted, calls follow the shape of the dose curve; as a rule, active = well fitted curve in the direction sought with a large enough effect; inconclusive = small, poorly fitted or top-dose-only effect, or another doubt; inactive = no such curve, though single readings can be large; an effect the other way counts as inactive or inconclusive.
SMILES,TRHR agonist-1,D1 antag,D1 agonist,TRHR enhancer-1,D1 PAM,TRHR enhancer-2,TRHR agonist-2
CC(C)CCn1c(=O)c2sccc2n2c(CCCC(=O)Nc3ccc(F)c(Cl)c3)nnc12,-,-,-,-,-,.,.
CC(=O)c1ccccc1OCCOc1ncnc2sccc12,-,-,-,60,-,-,-
COc1cc(/C=C(\C#N)c2nc3ccccc3n2C)cc(OC)c1O,119,-,64,-,-,-,18µM
NC(=O)CSc1nnc(-c2ccc(S(=O)(=O)N3CCCCC3)cc2)n1-c1ccccc1,-,-,-,50,-,?,-
Nn1c(N2CCCCC2)nc2ccccc21,-,-,-,71.1,-,-,-
Cc1ccc(NC(=O)CSc2ccc(-c3ccc4c(c3)OCO4)nn2)cc1F,-,-,-,-,-,.,.
Cc1cccc(C(=O)N/N=C/c2cc(Br)c(Br)o2)c1,-,-59,-,54,-,-,-
COc1ccccc1NC(=O)Cn1c([N+](=O)[O-])cnc1C,-,-,-,-,-,.,.
Cc1ccc(SCc2ccc(C(=O)Nc3cc([N+](=O)[O-])ccc3C)cc2)cc1,-,-,-,-,-,.,.
Cc1ccc(/C=C/c2nc3ccccc3[nH]2)o1,-,-,-,45.6,-,?,-
COc1ccc(/C=C2\Oc3cc(OC(=O)N4CCOCC4)ccc3C2=O)cc1,-,-,-,-,-,.,.
Cc1ccc(C(=O)NCc2nnc(SCC(=O)NC(C)c3ccccc3)n2C)cc1 (stereo not given),-,-,-,43,-,-,-
CCN(CC)S(=O)(=O)c1ccc(C(=O)NCCSc2c(-c3ccc(F)cc3)[nH]c3ccccc23)cc1,-,-,-,-,-,.,.
CN(c1cccc(Cl)c1)S(=O)(=O)c1cccc(C(=O)NCc2ccncc2)c1,-,-,-,-,-,.,.
Cc1cccc(N2CCN(c3ncnc4c3nc3n4CCCCC3)CC2)c1C,-,-,-,-,-,.,.
NC(=O)CCN1CCN(CCOC2Cc3cc(Cl)ccc3Sc3ccccc32)CC1 (stereo not given),-,-,-,-,-,.,.
O=C(NCCc1ccccc1)c1ccc2c(c1)N(Cc1ccccc1)C(=O)c1ccccc1S2=O (stereo not given),-,-,-,-,-,.,.
COCCNC(=S)N/N=C/c1ccc(-c2ccc([N+](=O)[O-])cc2)o1,33.8,-,87.6,-,-,-,10.3µM
CCc1ccccc1NC(=O)CN(C)C(=O)Cn1ncc(Cl)c(Cl)c1=O,-,-,-,49,-,-,-
O=c1[nH][nH]cc1C=Nc1ccc(Oc2ccccc2)cc1,-,-,-,-,-,.,.
CC1CCN(C(=O)c2ccc(NS(=O)(=O)c3ccccc3)cc2)CC1,-,-31.8,-,43.9,-,-,-
COc1cc(/C=C2\SC(=S)N(N(C)c3ccccc3)C2=O)ccc1O,36,-,-,-,-,-,?
Cn1cc(S(=O)(=O)N2CCc3ccccc32)cc1C(=O)Nc1ccc(C(F)(F)F)cc1,-,-,-,-,-,.,.
N#CNC(=Nc1ccccc1)SCc1ccc(C(=O)O)cc1,-,-,-,-,-,.,.
COc1ccc(S(=O)(=O)N2CCCCC2)cc1NC(=S)Nc1ccccc1,-,-,-,55.7,-,-,-
SMILES,TRHR agonist-1,D1 antag,D1 agonist,TRHR enhancer-1,D1 PAM,TRHR enhancer-2,TRHR agonist-2
CN(Cc1ccco1)c1ncnc2ccc(-c3ccoc3)cc12,-,-,-,-,-,.,.
Cn1cc(CN2CCN(c3ccc(Cl)cn3)CC2)c(-c2ccccc2F)n1,-,-,-,-,-,.,.
COc1ccccc1N1C(C)=CC(=C(C#N)c2nc3ccccc3s2)C=C1C,46,-,191,-,-,?,18µM
CCOC(=O)c1cc(S(=O)(=O)N2CCN(c3cc(Cl)ccc3C)CC2)[nH]n1,-,-,-,-,-,.,.
CN(C)C(CNC(=O)c1cccc(S(=O)(=O)Nc2ccccc2Cl)c1)c1ccco1 (stereo not given),-,-,-,-,-,.,.
Cc1ccc(C)c(NC(=O)Cn2c(=O)n(CC3CCCO3)c(=O)c3ccccc32)c1 (stereo not given),-,-,-,-,-,.,.
O=[N+]([O-])c1ccc2sc(SCc3nc4ccccn4c3Br)nc2c1,-,-,-,41.3,-,-,-
CC(=O)Oc1ccc2c(c1)O/C(=C\c1ccncc1)C2=O,-,-,65.2,-,-,-,?
CCn1c(=O)cc(SCC(=O)NCc2ccc(F)cc2Cl)c2ccccc21,-,-,-,-,-,.,.
O=C(CNCc1ccccc1Cl)Nc1ccc(C(=O)N2CCCCC2)cc1,-,-,-,41,-,-,-
COc1cc(O)c(C(CC(=O)N2CCCC2)c2cc(OC)c(OC)c(OC)c2)c(OC)c1 (stereo not given),-,-,-,49,-,-,-
N#Cc1cc(-c2ccccc2)nc(NN)n1,-,-,-,48.1,-,-,-
CCC(=O)NNC(=S)NC(=O)c1ccc(C)cc1,-,-,-,-,-,.,.
COc1ccc(C(C[N+](=O)[O-])c2c(-c3ccccc3)cc3ccccn23)cc1 (stereo not given),-,-,-,53.5,-,-,-
COC(=O)c1ccc(C)c(NC(=O)c2nn(C)c(=O)c3ccccc23)c1,-,-,-,-,-,.,.
COc1ccc(C(=O)NCc2ccc3c(c2)CCN3C(=O)c2ccc(Cl)cc2)c(OC)c1,-,-,-,-,-,.,.
Cc1ccc(C)c(NC(=O)C2CCCN(S(=O)(=O)c3c(C)nn(C)c3C)C2)c1 (stereo not given),30.2,-,-,-,-,-,-
Cc1cc(O)c(C2(C(F)(F)F)NCCNC2=O)cc1C (stereo not given),-,-,-,43,-,-,-
Cc1ccc(NS(=O)(=O)c2ccc3c(c2)N(C)C(=O)CC(=O)N3C)cc1Cl,-,-,-,-,-,.,.
c1coc(-c2ccnc3ncnn23)c1,-,-,-,49,-,-,-
O=S(=O)(c1ccc2ccccc2c1)n1nc(-c2ccco2)nc1NCc1ccc(F)cc1,-,-,-,-,-,.,.
Cc1ccc(C)c(C2=CSC3=NCCN23)c1,-,-,-,67.6,-,-,-
C=C1C(=O)O[C@H]2[C@H]1[C@@H](O)CC(=C)[C@@H]1CC(=O)[C@@H](C)[C@H]21,-,-,-,51.5,-,-,-
COC(=O)c1c(C)oc2ccc(NS(=O)(=O)c3cccs3)cc12,-,-,-,53,-,-,-
CCC(C)NC(=O)CCCc1nnc2n(CC(C)C)c(=O)c3sccc3n12 (stereo not given),-,-,-,-,-,.,.
Cc1ccc2nc(CSc3nnc4ccccn34)cc(=O)n2c1,-,-,-,51,-,-,-
CCc1ccc(-c2[nH]c3c(c2-c2sc(C)c(C(=O)OC)c2O)c(=O)n(C)c(=O)n3C)cc1,-,-,-,-,-,.,.
